High-throughput results as filed in PubChem BioAssay.
NR2F2 inh – inhibitors of human COUP-TFII (NR2F2); P24468; HEK293T NGFI-A luciferase reporter, luminescence; inhibition, % at 8.6 µM; hit rate 0.7% among 370,000; AID 686940;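 active = inhibition above a per-plate cutoff, mean inhibition of test wells between control levels plus 3 SD, cut at about 38% in these data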;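 also: cells cotransfected with COUP-TFII expression vector driving the NGFI-A reporter; 0% = median of COUP-TF2 test wells and 100% = reporter-only cells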
Target sequence (P24468 whole entry, looked up): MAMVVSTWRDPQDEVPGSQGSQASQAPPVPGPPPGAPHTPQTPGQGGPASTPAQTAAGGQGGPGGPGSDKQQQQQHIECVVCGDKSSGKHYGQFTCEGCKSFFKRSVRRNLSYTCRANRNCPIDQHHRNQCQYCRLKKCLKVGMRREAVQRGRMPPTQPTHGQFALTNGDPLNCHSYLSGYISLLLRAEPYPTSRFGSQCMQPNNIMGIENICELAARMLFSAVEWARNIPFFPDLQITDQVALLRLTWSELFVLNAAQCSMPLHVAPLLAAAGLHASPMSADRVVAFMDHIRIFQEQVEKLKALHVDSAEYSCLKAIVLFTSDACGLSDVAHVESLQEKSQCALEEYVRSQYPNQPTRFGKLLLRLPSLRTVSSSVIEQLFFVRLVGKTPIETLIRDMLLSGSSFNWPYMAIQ
GalR3 antag – antagonists of human GalR3; O60755; inhibition, % at 3 µM; HEK293 GalR3-CNG cAMP membrane potential fluorescence; galR3 body fused to GalR1 C-terminus; hit rate 0.44% among 360,000;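 active = inhibition above the screen-wide average plus 3 SD, cut at about 13% in these data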;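 also: forskolin and galanin both at EC90 stimulate the cells; cAMP rise reported by CNG channel membrane potential dye signal; 0% = forskolin plus galanin with DMSO and 100% = forskolin alone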
Gli-Sufu block – Gli-Sufu pathway antagonism | inhibition, % at 5 µM | Sufu-KO-LIGHT fibroblasts, Gli luciferase reporter luminescence | hit rate 0.74% among 340,000 | AID 588413;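 active = inhibition above about 55%, limit read from the data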;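 also: 0% = DMSO-treated cells and 100% = wells with medium but no cells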
aDG glyco up – alpha-DG glycosylation activation; AID 624168; Pro5-aDG cells, alpha-DG glycosylation AlphaScreen (IIH6); 0% Pro5, 100% B10-LARGE cell signal; hit rate 0.22% among 360,000; activation, % at 10 µM;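 active = activation of at least 8% versus controls, or a plate z-score of at least 8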;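 also: Pro5 are CHO cells carrying HIG-tagged alpha-DG that lacks glycosylation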
Env fusion inh – blocks HIV Env-driven cell-cell fusion | AID 651610 | HeLa-JRFL Env/CEM21 cell fusion, luciferase | inhibition, % at 12.3 µM | hit rate 1.1% among 360,000;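 active = mean replicate inhibition score of at least 50 and every replicate individually at or above 50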;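 also: 0% = plate neutral controls and 100% = maraviroc near 300 nM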
Gli-Sufu confirm – Gli-SUFU antagonism confirmation, single concentration | shares compounds with Gli-Sufu block | Sufu-KO-LIGHT cells, Gli luciferase reporter, luminescence | inhibition, % at 5 µM | hit rate 40% among 2,500 | AID 602428;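 active = mean inhibition at 5 µM reaching about 45%, limit read from the data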;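 also: plate controls were DMSO-treated cells for no effect and wells lacking cells for full effect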
Gli cytotox – cytotoxic in Gli-SUFU antagonist counter-screen | shares compounds with Gli-Sufu block | Sufu-KO-LIGHT cells cytotoxicity, ATP luminescence | cytotoxicity, % at 5 µM | hit rate 32% among 2,500 | AID 651994;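 active = mean cytotoxicity at 5 µM above about 25%, limit read from the data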;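 also: cells exposed to compound overnight for roughly 16 to 18 hours; plate controls were DMSO wells with cells for no effect and medium without cells for full effect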
Wnt3a cs – inhibits Wnt3a reporter, counter-screen for Gli-SUFU antagonists; hit rate 20% among 2,500; AID 651995; shares compounds with Gli-Sufu block; Wnt-LIGHT cells, Wnt3a-driven luciferase reporter, luminescence; inhibition, % at 6.25 µM;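 active = mean inhibition above about 25%, limit read from the data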
* = called active by the depositor; · = no result given; [ ] = dose if it differs, or a comment. Rows were chosen to be rich in hits. Some 2.1% of all compounds tested hit in one or more screens of this group.

SMILES	NR2F2 inh	GalR3 antag	Gli-Sufu block	aDG glyco up	Env fusion inh	Gli-Sufu confirm	Gli cytotox	Wnt3a cs
CO[C@@H]1CN(C)C(=O)c2cc(NS(=O)(=O)CC(F)(F)F)ccc2OC[C@H](C)N(C(=O)NC(C)C)C[C@H]1C	·	·	·	·	8.9[16.7 µM]	·	·	·
CN1/C(=C/C(=S)NC(=O)C2(C)CC2(Cl)Cl)C(C)(C)c2ccccc21 (configuration not stated)	2.1	-6.5	60.5*	1.9	-4.2	24.1	26.2*	0.6
O=S(=O)(c1cccc2cnccc12)N1CCCNCC1	·	·	-20.1	-0.3	·	·	·	·
C[C@H]1CCCCO[C@@H](CN(C)S(=O)(=O)c2cccs2)[C@@H](C)CN([C@@H](C)CO)C(=O)c2cc(NS(=O)(=O)c3cn(C)cn3)ccc2O1	·	·	·	·	29.6[16.7 µM]	·	·	·
COc1ccc(NC(=O)N(C)C[C@H]2OCCCC[C@H](C)Oc3ccc(NS(=O)(=O)c4ccc(C)cc4)cc3C(=O)N([C@H](C)CO)C[C@@H]2C)cc1	·	·	·	·	-114.1[16.7 µM]	·	·	·
O=C(C1CCCCC1)N1CCN(c2ccnc3cc(Cl)ccc23)CC1	23.9	-1.9	53.3	1.3	56.9*	56.9*	13.8	-16.5
O=C(Cn1cnc2c(NCc3ccccc3)ncnc21)N1CCN(c2ccccn2)CC1	16.2	2.3	-1.0	0.1	20.3	·	·	·
C[C@H](NC(=O)N(C)C[C@@H]1OCc2ccccc2-c2c(n(C)c3ccccc23)C(=O)N([C@H](C)CO)C[C@H]1C)c1ccccc1	·	·	·	·	8.2[16.7 µM]	·	·	·
CN1/C(=C\C(=S)NC(=O)c2ccccc2Cl)C(C)(C)c2ccccc21	9.1	-5.3	72.9*	1.5	34.3	55.1*	31.3*	30.1*
CS(=O)(=O)N(CC(=O)N1CCOCC1)c1ccc(Cl)cc1	-5.1	-2.2	56.0*	0.0	13.8	19.7	2.5	5.0
CCCCNc1c(-c2ccc(OC)c(Sc3ccc(OC)cc3)c2)nc2ccccn12	·	·	53.7	-0.3	·	57.2*	25.9*	3.5
CC1CCc2sc3ncnc(N4CCOCC4)c3c2C1 (configuration not stated)	12.2	-4.9	-72.5	0.0	·	·	·	·
COc1ccc(C(=O)N2CCCCCCC2)cc1OC1CCN(C(C)C)CC1	27.4	-2.3	65.2*	0.1	2.4	25.6	15.0	-2.5
COc1cc(OC)cc(C(=O)OCC(=O)c2ccc(S(=O)(=O)N3CCCCC3)cc2)c1	-0.4	-4.5	95.8*	0.2	7.4	12.5	12.0	-20.0
CN(CC(=O)Nc1ccc(Cl)cc1)CC(=O)Nc1cccc(Br)c1	4.9	-9.3	55.1*	0.1	14.8	15.3	5.8	-50.9
C#CCn1cc[n+](CC(=O)N(C)C)c1	0.2	-3.8	-6.0	-0.1	·	·	·	·
CCCC(=O)NC(c1ccccc1Cl)c1ccc2cccnc2c1O (configuration not stated)	-6.2	-11.0	83.3*	-0.3	-65.6	79.8*	28.4*	68.9*
Cc1ccc(S(=O)(=O)Nc2ccc3c(c2)C(=O)N([C@H](C)CO)C[C@@H](C)[C@@H](CN(C)C(=O)NC(C)C)OCCCC[C@@H](C)O3)cc1	·	·	·	·	-135.9[16.7 µM]	·	·	·
Cc1ccc(C(=O)NC(=S)Nc2ccccc2N2CCOCC2)cc1C	·	·	89.0*	-0.4	·	22.6	14.4	-36.6
C=CCn1c(SCn2nnc3ccccc3c2=O)nc2scc(-c3cccs3)c2c1=O	-5.9	-0.8	51.7	0.2	-24.7	13.8	21.0	-0.3
COCCNC(=O)C[C@H]1C[C@H]2c3cc(NC(=O)Cc4ccncc4)ccc3O[C@H]2[C@H](CO)O1	·	·	·	·	3.1[16.7 µM]	·	·	·
C[C@H](NC(=O)C[C@H]1C[C@H]2c3cc(NC(=O)Nc4ccc(C(F)(F)F)cc4)ccc3O[C@H]2[C@@H](CO)O1)c1ccccc1	·	·	·	·	-0.4[16.7 µM]	·	·	·
C[C@H]1CCCCO[C@H](CN(C)C(=O)CCCN(C)C)[C@@H](C)CN([C@@H](C)CO)C(=O)c2cc(NC(=O)NC3CCCCC3)ccc2O1	·	·	·	·	-9.6[16.7 µM]	·	·	·
Cc1ccc(OCC(=O)Nc2ccc(N3CCN(C(=O)c4ccco4)CC3)cc2)cc1C	21.8	-3.0	10.3	0.5	13.5	·	·	·
CCOc1cc(CNCCc2ccc(S(N)(=O)=O)cc2)cc(Cl)c1OCc1ccccc1	·	·	46.5	2.6	·	·	·	·
COc1ccc(N(CC(=O)NCCC2=CCCCC2)S(=O)(=O)c2ccccc2)cc1	6.4	-0.8	57.3*	0.3	39.8	21.6	21.1	-22.7
CCCN1C[C@H](C)[C@H](OC)CN(C)C(=O)c2ccc(NC(=O)C3CCOCC3)cc2OC[C@H]1C	·	·	·	·	-13.1[16.7 µM]	·	·	·
CCC(=O)N[C@H]1CC[C@H](CC(=O)NCC2CCCCC2)O[C@H]1CO	·	·	·	·	8.5[16.7 µM]	·	·	·
